Test results reported in ChEMBL document CHEMBL4513216, “Probing the Open Global Health Chemical Diversity Library for Multistage-Active Starting Points for Next-Generation Antimalarials” (ACS Infect Dis, 2020).
Out of some 69,000 compounds screened, about 8,600 (12%) showed an effect of 50% or more. Many of the other results were omitted from the sample, so strong results are more common in it than they were.

tested on: Plasmodium berghei; assay: Screen against P. berghei liver stage (PbLuc), transformed with Luciferase, at 10uM; type: functional, HepG2; conditions: tested at 10 uM

Point of comparison: `CC(=O)N1CCN([C@@H]2CC[C@@H](N(C)C(=O)C3CCCCC3)[C@H]2O)CC1`, INHIBITION 39.7%. Against it:
- CN(Cc1nc2ccccc2o1)C1CCCN(c2cccnn2)C1 (configuration not stated) — lower, 28.8%
- Cc1nc(CN2CCOCC3(CCCN(c4cnccn4)C3)C2)cs1 (configuration not stated) — lower, 15.4%
- CCCc1cc(N2CCC(NC3CCC(O)CC3)CC2)nc(C)n1 (configuration not stated) — lower, 2.15%
- CCCc1cc(CNC2CCN(c3nc(C)cc(C)n3)CC2)on1 — lower, 35.2%
- CCCc1cc(N2CCC(NCC3(O)CCCCC3)CC2)nc(C)n1 — lower, 6.69%
- CCCc1cc(CNC2CCN(c3nc4ccccc4s3)CC2)on1 — higher, 67.8%
- c1ccc(CN2CCC(NCCSc3ncn[nH]3)C2)cc1 (configuration not stated) — higher, 42.3%
- CCCc1cc(CNC(=O)C2CCOc3ccccc3C2)on1 (configuration not stated) — lower, 26.8%
- CCCc1cc(N2CCC(NC3CCOCC3)CC2)nc(C)n1 — lower, 22.1%
- Cc1n[nH]c(SCCNC2CCN(c3nc4ccccc4s3)CC2)n1 — higher, 50.2%
- Cn1ccnc1SCCNC1CCN(c2nc3ccccc3s2)CC1 — lower, 34.1%
- CCCc1cc(CNC2CCN(c3cc(C(C)C)nc(C)n3)CC2)on1 — higher, 61.3%
- CCCc1cc(CNC2CCN(c3cc(C)nc(N)n3)CC2)on1 — higher, 71.1%
- CCCC1COCCN1Cc1ccc(NC(C)=O)cc1 (configuration not stated) — lower, -30%
- CC(C(=O)N1CCCCC1)N1CCN(c2nccs2)CC1 (configuration not stated) — higher, 41.3%
- CN(C)C(=O)NCc1cc(=O)n2c(n1)CN(Cc1ccoc1)CCC2 — lower, 5.41%
- CCn1ncc2c1C(COCC1CC1)N(Cc1cnn(C)c1)CC2 (configuration not stated) — lower, -44.2%
- O[C@H]1CCN(Cc2ccoc2)[C@H]1Cc1cccnc1 — higher, 41.4%
- CC(=O)N1CCCCC[C@@H]2[C@@H]1[C@H](c1cccc(F)c1)CN2CCC(N)=O — lower, 32.95%
- O=C(C1=CCCC1)N1C[C@H]2CCC[C@@]2(COCc2ccncc2)C1 — higher, 47.9%
- Cc1cn(CC(=O)NC2CCC(C(=O)O)CC2)c2ccccc12 (configuration not stated) — lower, 26.4%
- Cc1cc(=O)n(CC(=O)NC2CCCCC2)c2ccccc12 — higher, 70.1%
- COC(=O)[C@@H]1C[C@H](NC(=O)Cn2c(=O)cc(C)c3ccccc32)CN1C — lower, -4.4%
- Cc1nnn2c1COCC(CNC(=O)c1ccc[nH]1)C2 (configuration not stated) — lower, 26.5%
- CC(C)CSCCN1CCN(S(C)(=O)=O)CC1 — higher, 45.3%
- CC(C)CSCCN1CCCN(S(C)(=O)=O)CC1 — higher, 75.6%
- CCSCCN1CCCN(S(C)(=O)=O)CC1 — lower, 37.7%
- O=C1CCOC[C@]2(CN(Cc3ccccc3)C[C@H]2c2ccccc2F)N1 — lower, 23.9%
- CN1CCN(C(=O)[C@H]2C[C@H]3[C@H](CCN3Cc3cccs3)O2)CC1 — lower, -7.24%
- c1cncc(CN2CCCC3(COCCN(c4cnccn4)C3)C2)c1 (configuration not stated) — lower, 12.7%
- Cc1noc(C)c1CN(C)C(=O)NC(C)c1cccs1 (configuration not stated) — lower, -55.1%
- CC(Cn1ccnc1)NC(=O)N(C)Cc1ccc2c(c1)OCO2 (configuration not stated) — lower, 7.12%
- Cc1noc(C)c1CN(C)C(=O)NC(C)Cc1ccco1 (configuration not stated) — higher, 53.3%
- CC(Cn1ccnc1)NC(=O)N(C)Cc1ccsc1 (configuration not stated) — higher, 57.4%
- CC(Cn1ccnc1)NC(=O)N(C)Cc1ccco1 (configuration not stated) — higher, 81%
- Cc1cc(CN(C)C(=O)NC(C)Cc2ccco2)no1 (configuration not stated) — lower, 34.2%
- CN(Cc1ccco1)C(=O)NC(Cn1ccnc1)C(C)(C)C (configuration not stated) — lower, -27.8%
- CC(Cn1cccn1)NC(=O)N(C)Cc1ccsc1 (configuration not stated) — lower, -1.04%
- CC(Cn1ccnc1)NC(=O)N(C)Cc1ccc2c(c1)OCCO2 (configuration not stated) — lower, 36.1%
- O=C(O)c1cc2c(nc1-c1ccncc1)CCN(C1CCOC1)CC2 (configuration not stated) — lower, -28.2%
- CCn1cc(S(=O)(=O)N(CCc2ccccc2)Cc2ccn(C)n2)cn1 — lower, 21.425%
- CCc1ncc2c(n1)CN(Cc1nc(-c3cccnc3)no1)CC2 — lower, -10.6%
- Cc1ccc(C2CCCN2S(=O)(=O)N(C)CCc2ccccn2)o1 (configuration not stated) — lower, -17.35%
- CCOC(=O)C(C)Nc1cccc(COCc2ccco2)c1 (configuration not stated) — lower, 12.1%
- CCOCC(=O)NS(=O)(=O)c1ccc(F)cc1C(F)(F)F — lower, 0.0944%
- COCCOC1CCN(C(C(=O)O)c2ccc(F)c(Cl)c2)CC1 (configuration not stated) — lower, 23.9%
- COCCOC1CCN(C(C(=O)O)c2c(Cl)cccc2OC)CC1 (configuration not stated) — higher, 50.3%
- COc1cccc(Cl)c1C(C(=O)O)N1CCC(Cn2cccn2)CC1 (configuration not stated) — lower, -47%
- CC(C)c1ncncc1C(=O)NCCN1CCOCC1 — lower, -1.33%
- COCCC(Cc1cccc(Br)c1)C(=O)N(C)C (configuration not stated) — lower, -28.4%
- COc1ccc(C2Nc3ccccc3N=C3CNC(=O)C32)cc1OC (configuration not stated) — lower, 10.4%
- CCOC(=O)Cn1nnnc1-c1ccccc1 — higher, 64%
- CCn1nnnc1-c1cccc(NC(=O)CCOC(C)C)c1 — lower, 4.01%
- CCn1nnnc1-c1cccc(NC(N)=O)c1 — lower, 8.18%
- Cc1sc(NC(=O)CN2CCCC(c3ncc[nH]3)C2)c(C)c1C (configuration not stated) — higher, 94.1%
- O=C(CN1CCCC(c2ncc[nH]2)C1)NCCCN1CCCCCC1=O (configuration not stated) — higher, 45.4%
- COC(=O)NCC(=O)N1CCCC(c2ncc[nH]2)C1 (configuration not stated) — lower, 15.2%
- O=C(CCC(F)(F)F)N1CCCC(c2ncc[nH]2)C1 (configuration not stated) — lower, -0.71%
- O=C(CN1CCCC(c2ncc[nH]2)C1)NCC(F)(F)F (configuration not stated) — higher, 81.2%
- Cc1nc(CNC(=O)N2CCCC(c3ncc[nH]3)C2)sc1C (configuration not stated) — lower, 23.5%
- CCn1nccc1CNC(=O)C1CCCO1 (configuration not stated) — lower, 17%
- COc1ccc(N2CCN(C(=O)OC(C)(C)C)C(C(=O)O)C2)cc1 (configuration not stated) — lower, 2.55%
- Cc1ccc(N2CCC3(CCN(C(=O)c4ccoc4)CC3)CC2)nn1 — lower, -0.27%
- Cc1cc(N2CCC(NC(=O)C3CC3)CC2)nc(-c2ccncc2)n1 — lower, 23.4%
- CCCc1cc(C(=O)N2C[C@H](O)[C@@H](N3CCCC3)C2)ccn1 — higher, 55.2%
- CCCc1cc(C(=O)N2CC(c3ccncc3)C2)ccn1 — lower, 8.64%
- CCCc1cc(C(=O)N2C[C@H]3CC=C(C)C[C@H]3C2)ccn1 — lower, 6.66%
- CC(C)c1sc(Cl)nc1C(=O)N1CCN(c2ccccc2)CC1 — lower, -1.23%
- NC(=O)C1CCN(C(=O)NCc2csc(Br)c2)CC1 — lower, 16.9975%
- Cc1csc(N(C)C(=O)C(c2c(F)cccc2Cl)N(C)C)n1 (configuration not stated) — lower, 9.04%
- CN(C(=O)C(c1c(F)cccc1Cl)N(C)C)c1nccs1 (configuration not stated) — higher, 66.5%
- CN(C)C(C(=O)NCC1(O)CCCCC1)c1c(F)cccc1F (configuration not stated) — lower, -21.2%
- N#Cc1c(F)cccc1N1CCC(C(=O)Nc2nccs2)CC1 — lower, 17.5%
- CN(C)C(C(=O)Nc1nccs1)c1c(F)cccc1Cl (configuration not stated) — higher, 50.8%
- COCCOc1ncccc1C(=O)N(C)c1nccs1 — higher, 45.2%
- CCNc1cc2c(nn1)CCN(C(=O)c1nccnc1N)C2 — lower, 23.5%
- Cc1c(C2CC(=O)Nc3c2cnn3C(C)C)cnn1C (configuration not stated) — lower, 24.7%
- Cc1cn2nc(N(C)C3CCCN(c4cccnn4)C3)sc2n1 (configuration not stated) — lower, 11.5%
- CCCNC(=O)COc1cccc(-c2nc(C(C)C)no2)c1 — lower, 31.3%
- Cc1ccc(Nc2nccc(C3CN(CC(N)=O)C3)n2)nc1 — higher, 46.6%
- CC(=O)N1CC(c2ccnc(Nc3ccc(C)cn3)n2)C1 — lower, -9.32%
- Cc1ccc(Nc2nccc(C3CCN(CC(N)=O)C3)n2)nc1 (configuration not stated) — higher, 88.1%
- CC(=O)N1CCC(c2ccnc(Nc3ccc(C)cn3)n2)C1 (configuration not stated) — lower, -55%
- Cc1cccnc1Nc1nccc(C2CN(CC(N)=O)C2)n1 — lower, -4.51%
- Cc1ccc(Nc2nccc(C3CCCN(CC(=O)N(C)C)C3)n2)nc1 (configuration not stated) — higher, 79.6%
- COCC(=O)N1CC(c2ccnc(Nc3ccc(C)cn3)n2)C1 — lower, 6.32%
- O=C(C1CCC1)N1CCCC(c2ccnc(Nc3cnccn3)n2)C1 (configuration not stated) — lower, -14.1%
- Cc1ccc(Nc2nccc(C3CN(C(C)C)C3)n2)nc1 — higher, 61.7%
- Cn1nc2c(cc1=O)CN(Cc1nc(-c3cccnc3)no1)CC2 — lower, 13.3%
- CC(C)NC(=O)N1CCCC2(CCN(c3ccccc3)C2=O)C1 (configuration not stated) — lower, -20.8%
- COc1cccc(NC(=O)Cn2cc(-c3ccccc3)ncc2=O)c1 — lower, 28.2%
- CN(Cc1n[nH]c2c1CCC2)C(=O)c1cccc(CCC(C)(C)O)c1 — higher, 68.5%
- CN(Cc1cc[nH]n1)C(=O)c1cccc(CCC(C)(C)O)c1 — lower, 34.1%
- CN(Cc1n[nH]c2c1CCCC2)C(=O)c1cccc(CCC(C)(C)O)c1 — higher, 48.5%
- OC1CCN(c2nc(-c3ccccc3)no2)CC1 — lower, -3.74%
- O[C@H]1CN(c2nc(-c3ccccc3)no2)C[C@@H]1N1CCOCC1 — lower, -22.7%
- OC1CCN([C@@H]2CCN(c3nc(-c4ccccc4)no3)C[C@H]2O)CC1 — higher, 69.8%
- CC(C)c1ccc2c(c1)C1(CC(=O)Nc3[nH]ncc31)C(=O)N2C (configuration not stated) — lower, 17.7%
- CCOc1ccc(NC(=O)NCc2cccnc2OCC)cc1 — lower, 13.6%
- Cc1cccc(CN2CCc3ncnc(-c4ccsc4)c3CC2)n1 — higher, 53.2%
- Cc1nc(CN2CCc3ncnc(C)c3CC2)cs1 — higher, 56.3%
- Cc1cccc(CN2CCc3ncnc(C)c3CC2)n1 — lower, 6.8%
- Cc1nc(CN2CCN(c3ccc(SC(C)C)nn3)CC2)cs1 — lower, -4.13%
- c1ccc(CN2CCc3ncnc(-c4ccsc4)c3CC2)nc1 — lower, 19.9%
- Cc1nc(CN2CCc3ncnc(-c4ccsc4)c3CC2)cs1 — higher, 60.2%
- Cc1nc(CN2CCc3ncnc(-c4ccncc4)c3CC2)cs1 — lower, 27.6%
- Cc1nc(CN2CCc3ncnc(-c4ccccc4)c3CC2)cs1 — lower, 6.6%
- Cc1nc(CN2CCN(c3nc4c(s3)c(C)nn4C)CC2)cs1 — higher, 73.9%
- CCOc1ncnc2c1CCN(Cc1csc(C)n1)CC2 — lower, 1.94%
- Cc1nc(CN2CCc3ncnc(C4CC4)c3CC2)cs1 — lower, 15.9%
- Cc1nn(C)c2nc(N3CCN(Cc4nccn4C)CC3)sc12 — lower, 37.6%
